CYP2C9 act – human CYP2C9 activators, primary screen, biochemical, luminescence; Cytochrome P450 2C9 (Homo sapiens), P11712; recombinant CYP2C9, luciferin-H conversion; hits give high values; factor 1 = untreated enzyme, 0 = blocked; activation factor at 5 µM; 96,000 tested, 1.4% active; AID 1024, 2008;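 active means activation factor of 2 or more for CYP2C9 at a 5 µM dose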;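 further: 0 = sulfaphenazole-blocked wells and 1 = vehicle-only wells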
CYP2C19 act – human CYP2C19 activators, primary screen, biochemical, luminescence; Cytochrome P450 2C19 (Homo sapiens), P33261; recombinant CYP2C19, luciferin-H EGE luminescence; hits give high values; 0 = fully inhibited enzyme, 1 = untreated enzyme; activation factor at 5 µM; 96,000 tested, under 10 active; AID 1025, 2008;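 active means activation factor of at least 2 at 5 µM in the primary screen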;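 further: 0 = wells with 2.5 mM tranylcypromine and 1 = vehicle-only wells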
Target sequence (P33261 whole entry, looked up): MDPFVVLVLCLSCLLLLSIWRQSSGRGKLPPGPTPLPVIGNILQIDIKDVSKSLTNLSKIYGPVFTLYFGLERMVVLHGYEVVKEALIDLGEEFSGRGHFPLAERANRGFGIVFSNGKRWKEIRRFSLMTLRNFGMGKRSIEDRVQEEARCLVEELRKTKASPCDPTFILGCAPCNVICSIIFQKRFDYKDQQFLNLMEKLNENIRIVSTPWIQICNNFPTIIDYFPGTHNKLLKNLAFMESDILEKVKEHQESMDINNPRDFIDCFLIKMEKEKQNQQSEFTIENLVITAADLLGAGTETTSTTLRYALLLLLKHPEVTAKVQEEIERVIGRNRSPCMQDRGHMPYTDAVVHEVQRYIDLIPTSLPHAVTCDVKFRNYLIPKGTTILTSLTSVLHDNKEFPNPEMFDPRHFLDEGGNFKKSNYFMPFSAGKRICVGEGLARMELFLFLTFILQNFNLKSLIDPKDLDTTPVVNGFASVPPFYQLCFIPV
CYP2C19 inh – blockers of cytochrome P450 2C19 activity – biochemical, luminescence, ADME assay, primary screen; P33261; CYP2C19 Supersomes, luciferin-H EGE luminescence, 30 min; inhibition, % at 5 µM; 96,000 tested, 21% active;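 active means CYP2C19 inhibition above a set limit at 5 µM in the primary screen, cut at about 50% in these data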;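 further: plate controls were negative control wells for no effect and 2.5 mM tranylcypromine positive control for full effect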
CYP2C9 inhib – blockers of cytochrome P450 2C9 activity – biochemical, luminescence, ADME assay, primary screen. P11712. 96,000 tested, 20% active. CYP2C9 Supersomes, luciferin-H conversion. inhibition, % at 5 µM;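 active means blocking of liver enzyme CYP2C9 beyond about 50% at 5 µM, limit read from the data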
PostGolgi yeast – phenotypic screen on post-Golgi transport, primary screen | inhibition, % at 10 µM | post-Golgi transport phenotypic cell assay | 98,000 tested, 0.9% active | AID 739, 2007;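 further: yeast cells grown in 1536-well plates; yeast grown about 18 h at 30C before absorbance read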
PostGolgi ctrl – growth inhibition of yeast control strain, primary screen, counter-screen for post-Golgi transport modulator project; efflux-deficient yeast background strain, growth absorbance A615, 16 h; inhibition, % at 10 µM; 98,000 tested, 5% active; AID 738, 2007
An asterisk follows results filed as active; · = not tested or not shown. Compounds with a hit are over-represented: about 32% of the library has one in this group of screens. Unless noted, no stated cut-off is given here; in the data, active means inhibition above about 30%; inactive means the rest.

SMILES | CYP2C9 act | CYP2C19 act | CYP2C19 inh | CYP2C9 inhib | PostGolgi yeast | PostGolgi ctrl
Cc1cc(C)n2nc(SCc3nnc(SCc4ccccc4)s3)nc2n1 | 0.7 | 0.5 | 49 | 33 | 6 | 39*
COCC(=O)NCc1nc2ccccc2[nH]1 | 1.1 | 1.1 | -6 | -12 | 2 | -9
COc1ccc(CCNC(=O)C23CN(Cc4ccccc4)CC2C(c2ccc([N+](=O)[O-])cc2)=NO3)cc1 (stereo not given) | 0.4 | 0.2 | 81* | 59* | -6 | 5
CC(=O)NC(C)C(c1cccs1)N1CCN(c2ccccc2)CC1 (stereo not given) | 0.9 | 0.5 | 48 | 14 | -12 | -5
COc1ccccc1NC(=O)CNC(=O)c1ccccc1 | 0.8 | 0.3 | 66* | 23 | -5 | 13
CN(C)c1nc(N)nc(N(c2ccccc2)c2ccccc2)n1 | 0.8 | 0.9 | 8 | 25 | 1 | 29
Cc1cc2nc(C)n3c4ccccc4nc3n2n1 | 1.1 | 1.1 | -13 | -12 | -4 | 1
CCn1c(SCC(=O)NC(C)C)nnc1-c1cccs1 | 1 | 0.9 | 12 | -2 | -10 | 4
O=C(OCn1ncc(Cl)c(Cl)c1=O)c1ccccc1Cl | 1.2 | 0.2 | 78* | -17 | 79* | 25
Cc1ccc2c(c1)N(CC(=O)O)C(=O)CO2 | 1 | 0.9 | 5 | -5 | -1 | 11
CCn1c2ccccc2c2cc(NC(=O)COC(=O)Cc3cn4ccsc4n3)ccc21 | 1.8 | 0.1 | 90* | -78 | -8 | 6
O=C(COc1ccccc1)NCCSc1ccccc1 | 0.4 | 0 | 97* | 60* | -2 | 5
CS(=O)(=O)N1CCCC(C(=O)NCc2ccc(F)cc2)C1 (stereo not given) | 1 | 1 | 1 | 0 | -4 | 4
O=C(Nc1ccc2c(c1)OCO2)C1CCCN(S(=O)(=O)c2cccs2)C1 (stereo not given) | 0.3 | 0.5 | 53* | 68* | -3 | -5
Cc1cccc(OCC(=O)N2CCN(C(=O)c3cccs3)CC2)c1 | 0.4 | 0.4 | 62* | 59* | 10 | 3
O=C1c2ccccc2NC(c2ccccc2)N1/N=C/c1ccccc1 (stereo not given) | 0.1 | 0.7 | 34 | 87* | 2 | 5
c1ccc(-c2csc(Nc3cccnc3)n2)nc1 | 0.3 | 0.3 | 67* | 68* | -6 | -1
O=C(CSc1nnc(-c2cnccn2)n1Cc1ccco1)c1ccc2ccccc2c1 | 0.5 | 1 | 4 | 54* | 3 | 11
O=C(CSc1nnnn1C1CCCCC1)Nc1cccc(NC(=O)c2ccco2)c1 | 0.2 | 0.3 | 69* | 77* | -8 | 16
COc1ccccc1CNC(=O)COC(=O)c1cc(-c2ccco2)nc2ccccc12 | 0.5 | 1.2 | -18 | 52* | -3 | 17
O=C(COC(=O)c1ccc[nH]c1=O)NCC1CCCO1 (stereo not given) | · | · | · | · | 0 | 4
COc1ccccc1NC(=O)c1cnc2n(c1=O)CCS2 | 1 | 1 | -2 | 0 | -5 | 0
COc1ccc(C2C(C#N)=C(N)N3C(=C2C#N)Sc2ccccc23)cc1 (stereo not given) | 0.8 | 0.9 | 8 | 18 | -8 | 30*
Cc1ccccc1OCC(=O)NCC1CCCO1 (stereo not given) | 1 | 0.5 | 45 | 1 | 7 | -11
Nc1nncn1C(=O)CCc1ccccc1 | 1.2 | 1 | 4 | -15 | 7 | 1
SMILES | CYP2C9 act | CYP2C19 act | CYP2C19 inh | CYP2C9 inhib | PostGolgi yeast | PostGolgi ctrl
Cc1noc(C)c1CSCC(=O)NC1=NCCS1 | 0.7 | 0.7 | 35 | 28 | · | ·
Cc1cc(N=Cc2cc(Br)ccc2O)no1 | 1.2 | 1.1 | -14 | -17 | -3 | 9
CSCCC1(C(=O)O)NC(c2ccccc2O)C2C(=O)N(C(C)C)C(=O)C21 (stereo not given) | 1.1 | 0.9 | 9 | -9 | 25 | 11
O=C(CSc1nnc(-c2ccncc2)n1Cc1ccco1)OC1CCCCC1 | 0.1 | 0 | 98* | 92* | -1 | 8
N#CCCn1ncn(-c2ccccc2)c1=S | 0.8 | 1 | 2 | 16 | 7 | -5
CCOc1ccc(-c2cc(C(=O)N3CCN(c4ccccn4)CC3)c3ccccc3n2)cc1 | 0.8 | 0.9 | 6 | 21 | -3 | 9
CCOC(=O)C1CCN(C(=O)CCc2c(C)nc3cc(-c4ccccc4)nn3c2C)CC1 | 0.6 | 0.7 | 32 | 36 | -11 | 22
CCN(CC)c1ncnc2sc(C(=O)N3CCN(c4ccccc4)CC3)c(C)c12 | 0.4 | 0.7 | 26 | 62* | 9 | 17
COCCNC(=O)C(c1ccc(F)cc1)N(Cc1ccco1)C(=O)CCC(=O)Nc1nccs1 (stereo not given) | 0.6 | 0.5 | 53* | 36 | 0 | 10
CCN(CC)C(=O)C(Sc1ccccc1)c1ccccc1 (stereo not given) | 0.9 | 0.1 | 90* | 12 | 17 | -5
Cn1c(SCC(=O)NCc2ccccc2)nc2ccccc21 | 4.5* | 0.6 | 40 | -345 | 12 | -8
Cc1ccccc1S(=O)(=O)Cc1ccc(C(=O)NCc2cccnc2)o1 | 0.3 | 0 | 98* | 67* | -6 | 4
Cn1c(=O)cc(OCCCC(=O)N2CCN(c3ccccc3)CC2)c2ccccc21 | 0.4 | 0.2 | 80* | 61* | 14 | 8
CN1C(=O)C2(c3ccccc31)N(C)CC(c1ccccn1)C21SC(=S)N(Cc2ccco2)C1=O (stereo not given) | 0.8 | 0.5 | 46 | 19 | 2 | 22
CCCCCCn1cc(C(=O)O)c(=O)c2ccccc21 | 0.9 | 0.7 | 33 | 8 | 4 | 29
CCn1ncc(Br)c1C(=O)Nc1nccs1 | 0.7 | 0.7 | 28 | 33 | 2 | 16
CNc1c2c(nn1C)CCCC2 | 1.5 | 1 | -2 | -48 | 3 | 4
Cc1ccc(C(=O)NCc2ccco2)cc1Br | 1.3 | 0.3 | 70* | -32 | 8 | 13
CC(C)CC(NC(=O)C1CCC(C)CC1)C(=O)NCc1cccnc1 (stereo not given) | 0.5 | 0.7 | 30 | 54* | 12 | 7
CCOC(=O)N1CCN(S(=O)(=O)c2ccc(C(=O)Nc3nc4ccccc4s3)cc2)CC1 | 0.6 | 1 | 2 | 45 | -11 | 8
O=[N+]([O-])c1cc2c(cc1/C=N/Nc1nc(Nc3ccccc3)nc(N3CCCCC3)n1)OCO2 | · | · | · | · | 0 | 7
O=C(/C=C/c1ccccc1Cl)NCc1ccccc1 | 2.1* | 0.9 | 8 | -110 | 5 | -4
CC1(C)Cc2c(c(-c3ccccc3Cl)[nH]c(=O)c2C#N)CO1 | 1 | 0.1 | 92* | 4 | 6 | 5
Cn1c(=O)c2c(nc(N3CCOCC3)n2CCCNC2=NCCCCC2)n(C)c1=O | 1.1 | 1.1 | -10 | -7 | -3 | 5

Bioassay records deposited in PubChem by several laboratories.
